rCAG binder – molecules binding r(CAG) RNA repeats; r(CAG) RNA repeat, TO-PRO-1 dye displacement fluorescence; inhibition, % at 3 µM; 1.3% of 370,000 active;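 active = inhibition above the plate cutoff, the mean of all test compounds on that plate plus 3 SD, cut at about 35% in these data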;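 also: 0% = DMSO alone and 100% = 100 µM mitoxantrone as full dye displacement; higher means more dye released from RNA so lower well fluorescence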
Granule exo inh – blocks lytic granule exocytosis; inhibition, % at 10 µM; 0.66% of 360,000 active; TALL-104 LAMP-1 surface exposure, flow cytometry; cells stimulated with thapsigargin and PMA;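 active = inhibition above about 55%, limit read from the data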
ABCB6 inh MLPCN – inhibitors of human ABC transporter ABCB6; K562-ABCB6 porphyrin accumulation, flow cytometry, 1 h; hits give low values; fluorescence ratio to DMSO, % at 10 µM; 0.19% of 360,000 active; AID 602162; Q9NP58;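 active = fluorescence ratio to DMSO below 75%, the collection mean minus 3 SD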;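 also: signal is porphyrin accumulated inside mitochondria; 100% equals median channel fluorescence of DMSO control wells; lower ratio means ABCB6 inhibition with less porphyrin fluorescence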
Target sequence (Q9NP58 whole entry, looked up): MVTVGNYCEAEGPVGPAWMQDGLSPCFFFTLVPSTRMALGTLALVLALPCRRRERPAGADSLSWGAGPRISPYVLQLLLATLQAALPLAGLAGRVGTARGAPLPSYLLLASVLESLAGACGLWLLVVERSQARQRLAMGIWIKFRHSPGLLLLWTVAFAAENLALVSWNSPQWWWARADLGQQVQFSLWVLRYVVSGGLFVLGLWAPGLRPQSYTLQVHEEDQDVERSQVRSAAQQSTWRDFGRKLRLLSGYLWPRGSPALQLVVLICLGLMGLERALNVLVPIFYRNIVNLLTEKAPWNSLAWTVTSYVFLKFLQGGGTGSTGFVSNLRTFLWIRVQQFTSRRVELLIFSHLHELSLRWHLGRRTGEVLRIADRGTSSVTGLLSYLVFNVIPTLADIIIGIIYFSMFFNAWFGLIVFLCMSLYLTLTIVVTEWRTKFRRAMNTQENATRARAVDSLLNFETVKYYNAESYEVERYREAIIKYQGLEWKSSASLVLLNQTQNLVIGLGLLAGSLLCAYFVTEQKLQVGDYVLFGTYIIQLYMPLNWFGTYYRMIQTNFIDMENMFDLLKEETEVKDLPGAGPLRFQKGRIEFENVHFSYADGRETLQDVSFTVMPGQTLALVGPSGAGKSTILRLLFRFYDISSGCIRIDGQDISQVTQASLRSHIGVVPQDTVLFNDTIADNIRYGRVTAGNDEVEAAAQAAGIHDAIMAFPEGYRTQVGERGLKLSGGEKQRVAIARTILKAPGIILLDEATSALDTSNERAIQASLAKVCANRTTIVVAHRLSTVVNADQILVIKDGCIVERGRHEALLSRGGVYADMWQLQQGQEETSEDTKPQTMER
PG9 Ab binder – binds the HIV-1 gp120 antibody PG9; TR-FRET gp120-PG9 antibody binding; inhibition, % at 6.7 µM; 0.43% of 360,000 active; AID 624416; in the data active = inhibition above about 8.5%
rCAG binder conf – r(CAG) RNA repeat binding, confirmation. shares compounds with rCAG binder. TO-PRO-1 dye displacement fluorescence. inhibition, % at 3 µM. 70% of 4,300 active. AID 652065;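 active = inhibition above a per-plate cutoff, the mean inhibition of sample wells plus 3 SD, cut at about 35% in these data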;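 also: loss of TO-PRO-1 fluorescence as compound displaces dye from 1x1 AA loop RNA; 0% = DMSO only wells and 100% = 100 µM mitoxantrone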
DNA CAG counter – counter-screen for rCAG RNA binders: DNA CAG dye complex inhibitors. 94% of 4,300 active. d(CAG) DNA oligo TO-PRO-1 dye displacement, fluorescence. inhibition, % at 3 µM. shares compounds with rCAG binder;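 active = inhibition above its plate's cutoff, the mean test-well inhibition plus 3 SD, cut at about 4.8% in these data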;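 also: 0% = DNA dye mix with DMSO and 100% = 100 µM mitoxantrone; hits displace the dye from DNA and so lower well fluorescence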
dCAG dye DR – counter-screen for rCAG binders: inhibitors of DNA CAG TO-PRO-1 complex; IC50, µM; shares compounds with rCAG binder; AID 686960; 20% of 250 active; DNA CAG/GTC duplex TO-PRO-1 dye displacement fluorescence; in the data active = IC50 below about 10 µM
Starred values were filed as active, the others as inactive; i = inactive; x = not tested or not shown. Most compounds without a hit are left out; they make up all but 2.5% or so of the library.

SMILES	rCAG binder	Granule exo inh	ABCB6 inh MLPCN	PG9 Ab binder	rCAG binder conf	DNA CAG counter	others
Cc1cccc(NC(=O)CCNS(=O)(=O)c2cc(Br)cnc2N)c1C	0.9	-3.0	97.0	-3.0	x	x
Cc1ccccc1S(=O)(=O)N1[C@@H](c2ccc(Cl)cc2)C(C(=O)O)=CC[C@H]1c1ccc(Cl)cc1	79.9*	1.6	102.0	-0.2	79.6*	39.9*
Cc1ccc(-c2nc(CS(=O)(=O)CC(=O)Nc3cc(F)ccc3F)c(C)o2)cc1	1.1	1.1	102.0	-0.8	x	x
C=CCOC(=O)C1=C(C)N=c2sc(=C3C(=O)N(CC(=O)O)c4ccccc43)c(=O)n2C1c1ccc(OC)cc1 (stereo unspecified)	48.1*	x	x	x	75.0*	41.1*
O=C(CN1C(=O)c2cccc3cccc1c23)N1CCN(c2ccccc2)CC1	-4.5	0.1	89.0	1.3	x	x
CCc1ccc(CCNC(=O)OCCCN2CCC3(CCC(C)CC3)C2=O)cc1 (stereo unspecified)	-0.4	x	x	x	x	x
Nc1nc(SCc2ccc(Br)cc2)[nH]c(=O)c1-c1ccccc1	-1.4	-4.0	98.0	-2.0	x	x
COc1cc(OC)cc(-c2c(-c3cccs3)c3cc(Br)ccc3n2C)c1	40.4*	-1.2	98.0	-1.2	10.4	9.3*
O=C(C1=C(O)C(=O)N(CCCn2ccnc2)C1c1ccccc1)c1ccco1 (stereo unspecified)	x	1.7	96.0	x	x	x
Cc1ccc(NC(=S)NNc2ccc(C(=O)O)cc2[N+](=O)[O-])cc1C	35.4*	-1.8	94.0	-7.8	22.9	10.1*
CC[C@]1(c2ccc(C)cc2)C(=O)N(C(=O)OC(C)C)N1C(=O)OC(C)C	-1.8	x	x	x	x	x
CCCCc1c(-c2ccccc2OC)ncn1Cc1ccc(C)cc1	-1.7	x	x	-0.5	x	x
COc1cc(Br)cc(/C=C/c2ccc3cccc(O)c3n2)c1O	35.9*	-6.3	97.0	-1.7	28.5	12.6*
O=S(=O)(Nc1ccc(-c2nc3cccnc3s2)cc1)c1ccc(Cl)s1	65.6*	3.0	101.0	2.1	71.3*	32.4*	dCAG dye DR=i
O=C(Nc1cccc(C(=O)O)c1)/C(=C\c1ccc2c(c1)OCO2)NC(=O)c1ccccc1	7.6	-1.6	85.0	-0.9	x	x
CCCOc1ccc(C(=O)NNC(=S)NC(=O)c2cc(-c3ccc(Cl)cc3)nc3ccccc23)cc1	16.2	1.9	88.0	3.3	x	x
COc1cc(/C=C2\SC(=S)N(NC(=O)c3ccccc3OC)C2=O)ccc1O	58.0*	16.4	112.0	-5.9	50.6*	19.1*
CC(=O)c1sc(NS(=O)(=O)c2ccc(C)cc2)nc1-c1ccccc1	42.3*	-22.9	99.0	-2.2	34.1	7.5*
CCN(CC)S(=O)(=O)c1cccc(C(=O)N/N=C/c2cccc(O)c2O)c1	37.4*	-13.2	85.0	-3.6	33.0	13.0*
O=C(Nc1nnc(-c2ccccc2Cl)o1)c1nc2ccccc2s1	39.9*	0.1	95.0	-1.2	47.2*	12.7*
CCCCNC(=O)c1ccc2nc(-c3ccco3)c(-c3ccco3)nc2c1	62.3*	-0.5	100.0	-0.3	19.8	5.8*
COc1cc(/C=C2/C(=O)NN(c3cccc(Cl)c3)C2=O)cc(OC)c1O	49.9*	4.1	101.0	-15.8	13.5	6.8*
CC(=O)NS(=O)(=O)c1ccc(N=c2ssc3c2-c2cc(C)ccc2NC3(C)C)cc1	48.3*	9.6	101.0	-1.7	45.2*	16.1*
CCC(C)n1c(-c2cccc(S(=O)(=O)N(CC)CC)c2)n[nH]c1=S (stereo unspecified)	2.4	-1.8	95.0	0.4	x	x
C[C@@H]1CCCCO[C@H](CN(C)C)[C@H](C)CN([C@@H](C)CO)C(=O)c2cc(NC(=O)Nc3ccc(C(F)(F)F)cc3)ccc2O1	2.6	-4.4	101.0	-2.0	x	x
CC(C)OC(=O)N(C)C[C@@H]1OCc2cn(nn2)CCCC(=O)N([C@H](C)CO)C[C@H]1C	0.6	-7.0	98.0	-1.6	x	x
CCOc1cccc2cc(C(=O)NCc3ccc(C)cc3)c(=N)oc12	-2.6	1.2	94.0	6.3	x	x
C[C@@H]1C=CCCO[C@]12C(=O)N(CC1CC1)c1ccccc12	0.6	x	x	-1.0	x	x
COc1cc(/C=C2\SC(=O)N(c3cccc(Cl)c3)C2=O)cc([N+](=O)[O-])c1O	36.9*	0.9	98.0	-3.3	85.3*	44.5*

Bioassay records deposited in PubChem BioAssay by several laboratories.
